Screens as filed in PubChem.
HCMV antiviral – blocks human cytomegalovirus replication; HFF cells, HCMV-luciferase reporter, 72 h; active compounds read low; activity change, negative = inhibition, % at 57.5 µM; 410,000 tested, 4.5% active; in the data active = activity change below about -60%; inconclusive = no clear call, values can overlap the other calls; inactive = above about -39%
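Two-dose cell screen: HFF monolayers treated with compounds and infected with luciferase-expressing HCMV at 1 PFU/cell, 72 h at 37C, then lysed for luciferase measurement.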
LASV entry inh – inhibitors of Lassa virus binding or cell entry; 300,000 tested, 1.2% active; Potency, µM (top dose mostly 37.9 µM), inactives show top-dose activity change, negative = inhibition, most hits filed as inhibitors; Lassa virus pseudotype entry inhibition, cell reporter; calls by dose curve; tested in HEK293 cells; note: potency is the fitted concentration of half-maximal effect; nearly all actives have a fitted effect of over 50% in size
Marburg entry inh – inhibitors of Marburg virus binding or cell entry; Marburg virus pseudotyped entry inhibition, cell reporter; Potency, µM (series often up to 37.8 µM), inactives show top-dose activity change, negative = inhibition, actives largely listed as inhibitors; 300,000 tested, 1.8% active; calls by dose curve; tested in HEK293 cells; note: potency is the fitted concentration of half-maximal effect
FMDV inh – antivirals against foot and mouth disease virus; 410,000 tested, 1.2% active; FMDV antiviral cell-based qHTS; AID 1159524; Potency, µM (highest dose often 57.9 µM), for the others: at the top dose activity change, negative = inhibition, usual class: inhibitors; calls by dose curve; tested in HEK293T cells; note: read-out not given here; potency is the fitted concentration of half-maximal effect; nearly all actives have a fitted effect of over 45% in size
* = called active by the depositor; ? = inconclusive; · = not tested or not shown; + = active, no number; [ ] = another dose, or the depositor's remark. Compounds with a hit are over-represented: about 6.2% of the library has one in this group of screens. % is set by controls: 0 for no effect and ±100 for the full control effect.

SMILES | HCMV antiviral | LASV entry inh | Marburg entry inh | FMDV inh
Cc1ccc(S(=O)(=O)NC2CC(C)(C)NC(C)(C)C2)c(C)c1C | -22 | 2% | -30% | -6%
COc1ccc([N+](=O)[O-])cc1NS(=O)(=O)c1ccccc1 | -6 | 10% | ? | 20%
CCCCc1nnc(NC(=O)CSCc2cc(=O)n3ccsc3n2)s1 | 21 | · | · | -7%
C/C(=N\Oc1cccc(F)n1)c1ccc(Cl)cc1Cl | -34 | ? | -5% | -18%
COc1ccc2c(c1)CCc1c(C(=O)Nc3cc(C)n(Cc4ccc(Cl)cc4)n3)noc1-2 | -64* | · | -3% | -8%
O=S1(=O)C=C[C@H](COCc2ccccc2)N1 | -10 | · | · | -24%
COC(=O)c1ccc(NC(=O)CN(C)S(=O)(=O)c2ccc3c(c2)CCCC(=O)N3)cc1 | 2 | ? | · | 32µM*
O=S(=O)(CCN1CCOCC1)c1ccc(Oc2ccc(S(=O)(=O)CCN3CCOCC3)cc2)cc1 | -65* | -1% | ? | ?
COCCNC(=O)CN1C(=O)c2cccnc2Oc2ccc(Cl)cc21 | + | 2%[46.1 µM] | · | 4%
COCCNC(=O)c1ccc(-c2ccc(OC)cc2C)c2ccoc12 | 9 | · | · | -15%
Cc1cc(C(=O)CCl)c(C)n1-c1cccc([N+](=O)[O-])c1 | -95* | ? | 10µM* | 11µM*
COc1ccc2c(c1)CCc1c(C(=O)Nc3c(C)nn(Cc4ccc(Cl)c(Cl)c4)c3C)noc1-2 | -88* | -1%[46.1 µM] | 4%[46.1 µM] | ?
CC12CC[C@H]3[C@@H](CCC4(O)C[C@H](O)CCC34/C=N/NC(=O)c3ccccc3Cl)C1(O)CCC2C1=CC(=O)OC1 (stereo partly specified) | -32 | · | · | -22%
O=S1(=O)CCOCCCN1Cc1cccc(F)c1 | -2 | · | · | 4%
Cc1csc(CNc2ncnc3ccc(-c4ccc5c(c4)OCCO5)cc23)c1 | 8 | · | · | -21%
O=C(c1cnccn1)N1CC(=O)N2[C@H](C1)[C@@H](c1ccc(Br)cc1)[C@@H]2CO | -4 | · | · | ·
CCOc1ccc(NC(=O)c2ccncc2)cc1 | 13 | 30% | -13% | 15%
CN(C)CCNC(=O)c1ccccc1 | -25 | -10% | ? | -18%
CCOC(=O)c1ccc(NC(=O)c2cccc(S(=O)(=O)N3c4ccccc4CC3C)c2)s1 (stereo unspecified) | -69* | ? | ? | ?
Fc1ccc(-c2nn3ncccc3c2-c2ccnc(Nc3ccc4c(c3)OCCO4)n2)cc1 | · | 7.9µM* | · | ·
CC(=O)Nc1ccc(NC(=O)COC(=O)c2c(C)nn(-c3ccccc3)c2C)cc1 | -35 | ? | 2% | -9%
Cc1ccc(NC(=S)NCCN(C2CCCCC2)C2CCCC2)cc1C | -38 | ? | 9.2µM* | -16%
O=C(c1ccc(Oc2ccc([N+](=O)[O-])cc2)cc1)N1CCCCCC1 | -25 | ? | 5.6µM* | -22%
COc1cccc2cc(-c3csc(CCn4nc(C)cc4C)n3)c(=O)oc12 | 9 | 9% | ? | ?
COc1ccc(-c2n[nH]c(C)c2-c2cnn(-c3ccccc3)c2)c(O)c1 | 61 | -16% | ? | -16%
SMILES | HCMV antiviral | LASV entry inh | Marburg entry inh | FMDV inh
CCCCCCCCCCOC(=O)Cn1c(COc2cccc(C)c2)[n+](C)c2ccccc21 | -37 | -17%[46.1 µM] | ? | 20µM*
CCOc1ccccc1NC(=O)Cn1cnc2sc(C)c(S(=O)(=O)N3CCC(C)CC3)c2c1=O | 6 | 15%[46.1 µM] | 5%[46.1 µM] | -30%
COc1cccc(C(c2nnnn2-c2ccc3c(c2)OCCO3)N2CCC(n3c(=O)[nH]c4ccccc43)CC2)c1OC (stereo unspecified) | -97* | · | · | -25%
Cc1cc(/C=N/n2cnnc2)c(C)n1-c1ccc(OCc2ccccc2F)cc1 | -93* | ? | ? | ·
C=CCOc1ccc(C(=O)/C=C2/C(=O)Nc3ccccc32)cc1 | -69* | -19%[46.1 µM] | ? | 16%
Cn1nnnc1Sc1ncnc2scc(-c3ccccc3C(F)(F)F)c12 | -83* | · | · | ?
CC(=O)c1c(N2CCN(C(=O)c3ccco3)CC2)nc(=S)n(-c2ccccc2)c1C | -4 | 14% | -9% | 0%
CC(CCc1ccccc1)NC(=O)COC(=O)c1ccc(S(C)(=O)=O)c([N+](=O)[O-])c1 (stereo unspecified) | -99* | ? | ? | ?
O=C(COC(=O)C1(c2ccc(F)cc2)CCCC1)NCc1ccc2c(c1)OCO2 | -60* | -2% | ? | 40µM*
CC(C)c1ccc(NC(=S)NC2CCN(Cc3ccccc3)CC2)cc1 | -27 | 18µM* | ? | -7%
Cc1c(C#N)c(NC(=O)CCl)n(Cc2cccs2)c1C | -93* | · | · | 20µM*
Nc1nc2c(ncn2[C@H]2C[C@H](O)[C@@H](CO)O2)c(=O)[nH]1 | ? | · | · | -18%
Cc1ccc(NC(=O)c2ccc3c(c2)OCCO3)nc1 | 23 | ? | ? | 16µM*
COc1ccccc1NS(=O)(=O)c1cccc(NC(=O)C(C)NC(=O)c2ccco2)c1 (stereo unspecified) | -14 | -16% | -3% | 29%
O=C(c1ccco1)N(CCC(c1ccccc1)c1ccco1)Cc1ccc(F)cc1 (stereo unspecified) | 20 | 23µM* | ? | ?
CC(C)NCC(=O)Nc1c2c(nc3ccccc13)CCC2 | 24 | -13%[46.1 µM] | ? | -21%
CC(O)(c1ccncc1)c1nc(-c2cccc(C(F)(F)F)c2)cs1 (stereo unspecified) | -69* | · | · | ?
COc1ccc(NC(=O)Cn2c(=O)n(-c3ccc(OC)cc3OC)c(=O)c3c(C)c(C)sc32)cc1 | -29 | ? | ? | -4%
O=C(CN(c1cccc([N+](=O)[O-])c1)S(=O)(=O)c1ccccc1)NCc1ccccc1 | -32 | -2% | -7% | 15%
Cc1sc(NC(=O)c2ccccc2)c(C(=O)NCCN(C)C)c1C | 22 | -25% | 21µM* | 20%
Cc1cccc(C)c1N1CCN(C(c2ccnc3ccccc23)c2nnnn2-c2ccc3c(c2)OCCO3)CC1 (stereo unspecified) | -39 | · | · | ?
CS(=O)(=O)N(CC(=O)N1CCN(Cc2ccc3c(c2)OCO3)CC1)Cc1ccc(Cl)cc1 | -84* | 9.2µM* | 0% | ?
COc1ccc(C(=O)/C=C2/C(=O)Nc3ccccc32)c(OC)c1 | -100* | ? | ? | ?
COc1cc(C)c(Cl)cc1S(=O)(=O)NCc1ccncc1 | · | · | 1% | ·
CCOC(=O)N1CCN(CC(=O)Nc2ccc([N+](=O)[O-])cc2C(=O)Nc2ccccc2F)CC1 | 134 | 0% | 0% | ?
SMILES | HCMV antiviral | LASV entry inh | Marburg entry inh | FMDV inh
CCc1nc(N)nc(N)c1-c1ccc(Cl)c(N=[N+]=[N-])c1 | -79* | ? | ? | ?
CCn1ccnc1CN1CCCCC1C(=O)Nc1ccc(Oc2cccnc2)cc1 (stereo unspecified) | 5 | -1% | ? | -6%
NCCOc1ccc(C23CC4CC(CC(C4)C2)C3)cc1 | -85* | · | · | ?
COc1ccc([C@H]2CC(=O)C=C(c3ccc(Oc4ccccc4)cc3)C2)cc1OC | -64* | · | · | ?
C=CCOc1ccccc1C(=O)/C=C1/C(=O)Nc2ccccc21 | -103* | · | · | 40µM*
COc1ccc(Oc2ccc(/C=C/C(=O)c3ccc(O)cc3)cc2[N+](=O)[O-])cc1 | -98* | 13µM* | ? | ?
